# Where “and” joins values, the source holds several entries; their conditions need not be identical. Equal entries are not always repeated. Unmarked numbers belong to inactive results. How the calls were made is not given here.
# Test system: Botulinum neurotoxin type F light chain protease (Clostridium botulinum)
# Assay: Clostridium botulinum type F light chain protease inhibitors, microsphere substrate cleavage, validation (AID 588459)
# Conditions: multiplex microsphere protease substrate cleavage assay, flow cytometry; at 10 µM; hits give high values
row,SMILES,inhibition
1,C[C@]12CC[C@@H]3c4ccc(O)cc4CC[C@H]3[C@@H]1CCC2=O,1.3%
2,COCCn1c(/C=C/c2ccccc2)nc2ccccc21,-1.2%
3,c1ccc(Cn2ncc3c(Nc4ccccc4)ncnc32)cc1,1.6%
4,COc1cc2c(cc1OC)-c1cc(NC3CCCCCC3)nc(=O)n1CC2,-2.3%
5,C[C@@H]1C[C@H]2[C@@H]3CCC4=CC(=O)C=C[C@]4(C)[C@@]3(F)[C@@H](O)C[C@]2(C)[C@H]1C(=O)CO,0.3%
6,C[C@]12CC[C@@H]3c4ccc(O)cc4[C@@H](O)C[C@H]3[C@@H]1CC[C@@H]2O,3.3%
7,CCOC(=O)c1ncn2c1CN(C)C(=O)c1cc(F)ccc1-2,-1.4%
8,O=C(CCCn1c(=O)oc2ccccc21)N1CCN(c2ccc(F)cc2)CC1,1.1%
9,COc1ccccc1C(=O)Nc1cc2cc(Br)ccc2oc1=O,3.8%
10,Oc1ccc(Cl)cc1Cc1cc(Cl)ccc1O,10%
11,CC(=O)Oc1cc2oc(=O)cc(C)c2cc1OC(C)=O,-1.8%
12,CC(=O)N(C(C)=O)c1nc2nc(C)cc(C)n2n1,5.2%
13,CC(=O)NC(NC(=S)N1CCCCCC1)C(Cl)(Cl)Cl (stereo unspecified),-2.7%
14,c1ccc(CN(CC2=NCCN2)c2ccccc2)cc1,5.3% and 2.2%
15,Cc1cc(-c2ccccc2)nnc1NCCN1CCOCC1,-0.7%
16,COc1cc(Cl)cc2c1Sc1ccccc1/C2=C/CCN(C)C,-4.5%

# — PubChem BioAssay
